In PubChem BioAssay (Tox21):
Records with an inconclusive call do not appear. Entries that show only a call come without a potency. Active and inactive are the calls of the source. Calls come from the whole dose curve; as a rule, active = well fitted inhibition curve with a large enough effect in the repeat runs; inconclusive = weak or mixed curves; inactive = no such curve, though single readings can be large or run the other way.

molecular target: Cytochrome P450 2C9 (Homo sapiens) (UniProt P11712); experiment: Cytochrome P450 Family 2 Subfamily C Member 9 (CYP2C9) small molecule antagonists: luciferase reporter qHTS assay (AID 1671198); conditions: P450-Glo CYP2C9 enzyme assay, luciferin luminescence; series mostly up to 115 µM; note: nearly all actives have a fitted effect of over 50% in size
Sequence (P11712 whole entry, looked up): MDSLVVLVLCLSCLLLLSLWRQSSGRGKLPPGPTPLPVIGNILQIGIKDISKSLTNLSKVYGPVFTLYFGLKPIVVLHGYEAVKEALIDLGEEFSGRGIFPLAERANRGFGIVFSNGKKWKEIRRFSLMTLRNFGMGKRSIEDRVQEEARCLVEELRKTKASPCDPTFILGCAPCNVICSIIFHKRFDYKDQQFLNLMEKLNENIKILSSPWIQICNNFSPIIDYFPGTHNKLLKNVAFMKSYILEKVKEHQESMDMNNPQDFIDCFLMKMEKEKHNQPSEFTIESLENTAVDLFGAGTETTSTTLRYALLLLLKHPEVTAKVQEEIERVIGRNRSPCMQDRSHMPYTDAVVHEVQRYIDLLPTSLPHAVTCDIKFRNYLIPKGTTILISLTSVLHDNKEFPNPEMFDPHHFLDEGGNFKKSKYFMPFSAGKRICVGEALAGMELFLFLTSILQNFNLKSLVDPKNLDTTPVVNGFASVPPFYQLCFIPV
Summary of the method: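 Enzyme-substrate mix preincubated with compound 10 min at room temperature; reaction started with NADPH regeneration solution, 1 h 37C. Luminescent luciferin product read after 20 min detection reagent.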
Potency is the fitted concentration of half-maximal effect.

| SMILES | Potency |
| --- | --- |
| Cc1ccccc1S(=O)(=O)O | inactive |
| O=S(=O)(Oc1ccc(Cl)cc1)c1ccccc1 | 31.7 µM (active) |
| CNC(=O)CN(CCN(CCN(CC(=O)[O-])CC(=O)NC)CC(=O)[O-])CC(=O)[O-].O.[Gd+3] | inactive |
| C=CCOC(=O)CCC1CCCCC1 | inactive |
| O[C@@H](COc1cccc2ncccc12)CN1CCN(C2c3ccccc3[C@@H]3[C@H](c4ccccc42)C3(F)F)CC1 (stereo not given in full) | 11 µM (active) |
| O=C1CCC(=O)O1 | inactive |
| CCCCC(CC)COC(=O)CCCCCCCCC(=O)OCC(CC)CCCC (stereo not given) | inactive |
| CCNc1cc(O)ccc1C | 9.92 µM (active) |
| CC1CCC(=O)C1=O (stereo not given) | inactive |
| C=C(C)C(=O)OCCO | inactive |
| Cc1c(N)cccc1[N+](=O)[O-] | inactive |
| CC1=CC=C(C(C)C)CC1 | 63.3 µM (active) |
| CCN(CC)c1ccc2c(-c3ccccc3C(=O)O)c3ccc(=[N+](CC)CC)cc-3oc2c1 | 28.3 µM (active) |
| NCCCN1CCOCC1 | inactive |
| CCOc1ccc(N=Nc2ccc(/C=C/c3ccc(N=Nc4ccc(OCC)cc4)cc3S(=O)(=O)O)c(S(=O)(=O)O)c2)cc1 | inactive |
| CN1CCC(N(Cc2cccs2)c2ccccc2)CC1 | inactive |
| COc1ccc(C(=O)c2ccc(OC)cc2O)c(O)c1 | 11.3 µM (active) |
| O=C(O)c1ccc(S(=O)(=O)O)cc1C(=O)O | inactive |
| O=C(OCCCCCCOC(=O)c1ccccc1)c1ccccc1 | 7.96 µM (active) |
| C=C(C)C(=O)OCC | inactive |

| SMILES | Potency |
| --- | --- |
| CCO[C@H](Cc1ccc(OCCc2ccc(OS(C)(=O)=O)cc2)cc1)C(=O)O | inactive |
| O=[N+]([O-])c1ccc(NCCO)c(OCCO)c1 | inactive |
| CCC(C)(C)CC | inactive |
| CCO[Si](CCCCl)(OCC)OCC | 35.3 µM (active) |
| CCN(CC)CCNc1ccc(CNC=O)c2sc3ccc(OC)cc3c(=O)c12 | 31.7 µM (active) |
| CCOc1ccc(N)c([N+](=O)[O-])c1 | 63.3 µM (active) |
| CN1Cc2cc(C(=O)N3CCC(C4CCNCC4)CC3)ccc2NC(CC(=O)O)C1=O (stereo not given) | inactive |
| O=C(OCCc1ccccc1)c1ccccc1 | 31.7 µM (active) |
| CC(C)(CO)[N+](=O)[O-] | inactive |
| Nc1c(CC(=O)O)cccc1C(=O)c1ccc(Br)cc1 | inactive |
| O=P(O)(OCc1ccccc1)OCc1ccccc1 | 22.4 µM (active) |
| COCCCN1CCC(NC(=O)c2cc(Cl)c(N)c3c2OCC3)CC1 | 3.09 µM (active) |
| CN1CCN(C(c2ccccc2)c2ccccc2)CC1 | inactive |
| Nc1ccc(N)c2c1C(=O)c1ccccc1C2=O | 12.6 µM (active) |
| Cn1c(=O)cc(Oc2ccc(F)cc2F)c2cnc(NCC(C)(C)O)nc21 | 56.4 µM (active) |
| CCOC(=O)C(F)(F)F | inactive |
| COc1cc2nc(N(C)CCCNC(=O)C3CCCO3)nc(N)c2cc1OC (stereo not given) | inactive |
| O=C(O)C1(C(=O)O)CCC1.[NH2-].[NH2-].[Pt+2] | 8.71 µM (active) |
| CC(=O)[O][Al][O]C(C)=O | inactive |
| COc1cc(Cl)c(OC)cc1N | 35.6 µM (active) |
